Pf growth 96h: inhibits malaria parasite growth, 96 h | P. falciparum luciferase reporter growth, 96 h | Potency, µM (top dose mostly 28.7 µM), for the others: top-dose activity change, negative = inhibition, usual class: inhibitors | 320,000 tested, 6.9% active; further: potency means the concentration at half of the fitted maximal effect
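Parasite growth measured via integrated firefly luciferase reporter in P. falciparum. Infected erythrocytes at 2% hematocrit, 0.05% parasitemia final were treated 96 hours at 37 C under 5% CO2, and luminescence was read.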
HCMV inh: human cytomegalovirus inhibition; activity change, negative = inhibition, % at 57.5 µM; 410,000 tested, 4.5% active; HFF cells, HCMV-luciferase reporter, 72 h; stronger effect = lower value; in the data active means activity change below about -60%; inconclusive means no clear call, values can overlap the other calls; inactive means above about -39%
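Two-dose cell screen: HFF monolayers treated with compounds and infected with luciferase-expressing HCMV at 1 PFU/cell, 72 h at 37C, then lysed for luciferase measurement.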
LASV entry inh: Lassa virus entry inhibition | Lassa virus pseudotype entry inhibition, cell reporter | Potency, µM (series often up to 37.9 µM), for inactives: top-dose activity change, negative = inhibition, usual class: inhibitors | 300,000 tested, 1.2% active; calls by dose curve; tested in HEK293 cells; further: potency means the concentration at half of the fitted maximal effect; nearly all actives have a fitted effect of over 50% in size
Marburg entry inh: blocks Marburg virus binding to or entry into cells. Marburg virus pseudotyped entry inhibition, cell reporter. 300,000 tested, 1.8% active. Potency, µM (top dose mostly 37.8 µM), inactives show at the highest dose activity change, negative = inhibition, hits mostly inhibitors; calls by dose curve; tested in HEK293 cells; further: potency means the concentration at half of the fitted maximal effect
HCV inh: inhibitors of hepatitis C virus infection. Huh7.5.1 HCVcc-Cre infection, luciferase reporter, 44 h. AID 651820. 340,000 tested, 3.4% active. Potency, µM (series often up to 41.8 µM), inactives show top-dose activity change, negative = inhibition, usual class: inhibitors; further: potency means the concentration at half of the fitted maximal effect
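Cells seeded at 1,000/well and cultured 4 h, then compounds added followed by HCVcc-Cre virus (~0.5 moi). After 44 h further culture, luciferase substrate was added, plates held 15 min at room temperature, and luminescence read for 15 sec.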
Pf growth 48h: inhibits P. falciparum growth in the first generation, 48 h; AID 504832; P. falciparum luciferase growth in erythrocytes, 48 h; Potency, µM (top dose mostly 28.7 µM), without a hit: top-dose activity change, negative = inhibition, hits mostly inhibitors; 310,000 tested, 5.9% active; further: potency means the concentration at half of the fitted maximal effect
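Luciferase-expressing P. falciparum in infected erythrocytes (2% hematocrit, 0.1% parasitemia final) in RPMI 1640/0.5% Albumax were exposed to compound for 48 hours at 37 C, 5% CO2; growth read as luminescence.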
* hit, by the source's call; ? = inconclusive; · = no result shown; [ ] = dose if it differs, or a comment. Hits are enriched below; roughly 14% of the tested compounds scored in any of these assays. Unless noted, the call rests on the fitted dose curve; in most records, active means well fitted inhibition curve with a large enough effect; inconclusive means small, poorly fitted or top-dose-only effect, or another doubt; inactive means no such curve, though single readings can be large or run the other way. On the % scale 0 is the no-effect control and ±100 the full control effect.

SMILES | Pf growth 96h | HCMV inh | LASV entry inh | Marburg entry inh | HCV inh | Pf growth 48h
Cc1cccc(OCCCC(=O)NNC(=O)c2ccccn2)c1 | 1.7µM* | 17 | · | · | ? | 2.3µM*
Cc1ccc(C)c(NC(=O)CSc2nnc(CNC(=O)c3ccco3)n2C)c1 | 2.1µM* | -13 | 1%[46.1 µM] | 4%[46.1 µM] | -2% | 28%
CCc1cc2c(nc1CC)CCN(CCC(C)=NO[C@@H]1O[C@H](COC(C)=O)[C@@H](OC(C)=O)[C@H](OC(C)=O)[C@@H]1OC(C)=O)C2 | · | · | · | -19%[14.2 µM] | · | ·
CC[C@@]1(C(=O)OC)N[C@H](CN(C)C(=O)Nc2ccc(OC)cc2)[C@@H]2C(=O)N(C)C(=O)[C@@H]21 | · | -25 | · | · | -74% | ·
CCOc1ccc(N(CC(=O)Nc2cccc(Cl)c2)S(=O)(=O)c2c(C)noc2C)cc1 | 26% | 1 | · | -4% | 13µM* | ·
Cc1nc2c(OCc3cc(Cl)cc(Cl)c3)cccn2c1N(C)C(=O)CCC1CCCC1 | · | -18 | · | · | · | ·
C/C=C/[C@@H]1[C@@H](S(=O)(=O)c2ccccc2)CC(=O)N1Cc1ccccc1 | · | -7 | · | · | · | ·
CCCC(C(=O)NC1CCCC1)N(Cc1ccc(F)cc1)C(=O)c1snc(C(N)=O)c1N (centres undefined) | ? | 42 | ? | ? | -7% | ?
Cc1ccc(S(=O)(=O)N2CCC(C(=O)Nc3ccccc3N3CCCC3)CC2)cc1 | 0% | -13 | -5% | -14% | -22% | ?
CCCCNS(=O)(=O)c1ccc(C)c(-c2nnc3c4ccccc4c(C)nn23)c1 | · | -30 | -14%[46.1 µM] | -2%[46.1 µM] | · | ·
O=C(CC1C(=O)NCCN1Cc1ccc(-c2ccccc2)cc1)NCCCn1ccnc1 (centres undefined) | -17% | ? | · | · | 13% | -18%
CCOc1ccc(N(CC(=O)Nc2ccccc2OCC)S(=O)(=O)c2c(C)noc2C)cc1 | 12µM* | -86* | · | · | 11µM* | ?
Cc1ccc(NC(=O)c2ccc(NC(=O)c3ccccc3)cc2)cc1C | 1.2µM* | ? | ? | ? | · | 25%
Cc1sc2nc(C(C)C)nc(SCC(=O)N3CCN(C(=O)c4ccco4)CC3)c2c1C | 11% | -26 | -17% | 6% | 11µM* | 13µM*
COc1ccc(CN2C(=O)c3cccnc3C2=O)cc1S(=O)(=O)NC1CCCCC1 | 13µM* | -36 | · | · | -20% | 22%
C/C(=N\Nc1cccc(Cl)c1)c1ccc(-n2ccnc2)cc1 | 12µM* | -18 | -16% | -23% | -25% | ?
CC(C)Cc1nc2oc3c(NCc4cccnc4)ncnc3c2c2c1CCC2 | ? | -29 | -7% | ? | ? | ?
CCOC(=O)C1=CCN(S(=O)(=O)c2cccc(Cl)c2)C1c1ccc(Cl)c(Cl)c1 (centres undefined) | · | -15 | · | · | · | ·
CSCCC(NC(=O)c1ccco1)C(=O)NCC(c1ccco1)N1CCCCC1 (centres undefined) | ? | 66 | · | · | -8% | -29%
CCCCC(C(=O)NC1CCCC1)N(C(=O)c1snc(C(N)=O)c1N)c1ccc(F)cc1 (centres undefined) | 5.9µM* | -40 | -5% | ? | ? | ?
Cc1cc([N+](=O)[O-])cc(C)c1OCC(=O)N/N=C/c1ccc(OC(=O)c2ccccc2)cc1 | 2.1µM* | -35 | 0% | -2% | -2% | ?
NC(=O)c1nsc(C(=O)N(c2cccc(F)c2)C(C(=O)NCC2CCCO2)c2cccs2)c1N (centres undefined) | 16% | -40 | ? | ? | -28% | ?
CC(=O)N1CCc2cc(S(=O)(=O)NC(Cc3ccccc3)C(=O)Nc3cc(C)ccc3C)ccc21 (centres undefined) | · | 4 | -8%[46.1 µM] | -13%[46.1 µM] | · | ·
COCCCn1c(-c2ccc(Cl)cc2)n[nH]c1=S | ? | -17 | -22% | 4%[46.1 µM] | 12% | ·
Cc1cccc2sc(NNC(=O)c3ccc(S(=O)(=O)N4CCCC(C)C4)cc3)nc12 (centres undefined) | 39% | -72* | ? | ? | 2.8µM* | 31%
Cc1cccc(N(CC(=O)NCc2ccco2)C(=O)CCC(=O)Nc2ccccn2)c1C | 1.9µM* | 6 | 14%[46.1 µM] | -16%[46.1 µM] | 9% | 0%
COc1ccccc1/C=C1\SC(=S)N(CCC(=O)Nc2ccc(C(=O)O)c(O)c2)C1=O | 4% | -15 | 28%[46.1 µM] | -5%[46.1 µM] | 15% | 39%
Cc1cccc2sc(NNC(=O)c3ccc(S(=O)(=O)N4CCc5ccccc5C4)cc3)nc12 | 5.2µM* | -105* | ? | ? | ? | ?
C/C(=N\NC(=O)c1cccc(S(=O)(=O)N2CCCC2)c1)c1ccc(C)cc1 | -22% | -35 | -10% | -15% | -10% | ?
